# Compound activity as filed in PubChem.
# KCNH2 WT inh: KCNH2 (human, wildtype) channel inhibition. Q12809. U2OS, BacMam KCNH2, thallium flux FluxOr; hits give low values. activity change, % at 1.84 µM. 340,000 compounds, 0.37% hits. AID 720551;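 active = maximum activity change below -70%; inconclusive = maximum activity change between -70% and -50%; inactive = maximum activity change above -50%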; also: % is scaled to controls: 0 for no effect and ±100 for the full control effect
#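 U2OS cells were transduced with wild-type KCNH2 virus (2.03 x 10^8 / mL) for 4 h at room temperature, then cultured overnight at 37 C. Thallium flux was read with FluxOr dye. Rate constants were normalized to DMSO controls.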
# Glioma ERSR ind: inducers of ER stress response in human glioma cells; U87-MG GRP78 promoter luciferase reporter, 16 h; Potency, µM, for the others: top-dose activation, hits mostly activators; 420,000 compounds, 0.02% hits; AID 602332; active = well fitted activation curve with a large enough effect; inconclusive = small, poorly fitted or top-dose-only effect; inactive = no such curve, though single readings can be large or run the other way; also: potency is read from the fitted curve at half-maximal effect; series mostly up to about 76 µM; % of control where 0% means no effect; nearly all actives have a fitted effect of over 35% in size
#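 ERSR induction read as luciferase luminescence (Bright-Glo, 10 min at room temperature) in stably transfected human U87-MG glioma cells exposed to compounds for 16 h, using GRP78 as sensor.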
# TRPML1 ag: human mucolipin-1 channel agonism | AID 624414 | 410,000 compounds, 0.12% hits | activation, % (test concentration not listed) | TRPML1-expressing cells, Ca2+ dye fluorescence, FDSS; in the data active = activation above about 50%; inconclusive = mostly about 30% to 49%; also: 0% is about no effect
#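 TRPML1-DL cells, Tet-induced overnight (~16 h, 37 degrees C), loaded 45-90 min at room temperature with Ca8 no-wash calcium dye plus quencher. FDSS fluorescence: 10 s baseline, compound pin-transfer, 110 s agonist read, then EC80 54-4 (4uM final) and 110 s antagonist read.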
# TRPML1 inh: inhibitors of human TRPML1 channel. Q9GZU1. TRPML1-inducible cells, Ca2+ dye fluorescence, FDSS; hits give low values; inhibition of EC80 agonist-evoked calcium signal. activity change, negative = inhibition, % (concentration not given with the values). 390,000 compounds, 0.02% hits. AID 624415; in the data active = activity change below about -50%; inconclusive = between about -30% and that limit;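 also: stimulus is agonist 54-4 at its EC80 concentration; % is scaled to controls: 0 for no effect and ±100 for the full control effect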
#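 Calcium fluorescence in TRPML1-DL cells induced overnight with Tet: a 110 s read after compound pin addition, then a 110 s antagonist read after challenge with 54-4 at 4 uM final (EC80).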
# KCNH2 3.1 inh: inhibitors of human KCNH2 3.1 potassium channel isoform; U2OS KCNH2 3.1, thallium flux FluxOr; hits give low values; 340,000 compounds, 0.95% hits; activity change, % (tested at about 1.8 µM);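 active = maximum activity change below -70%; inconclusive = maximum activity change from -70% to -50%; inactive = maximum activity change above -50%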;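 also: thallium influx rate constant from kinetic fluorescence after stimulation buffer; % is scaled to controls: 0 for no effect and ±100 for the full control effect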
#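 FluxOr-based Tl+ influx in U2OS cells transduced with KCNH2 3.1 virus; rate constants normalized to DMSO controls.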
# TSG101-PTAP inh: blocks PTAP/TSG101 interaction to inhibit HIV-1 budding. Q99816. Potency, µM (doses to about 115 µM), for the others: top-dose activity change, negative = inhibition, hits mostly inhibitors. Fluorescence polarization, FITC-PTAP peptide / Tsg101 binding. 340,000 tested, under 10 active; active = well fitted inhibition curve with a large enough effect in the main read-out, with a control signal flat, not every such curve was filed as active; inconclusive = small, poorly fitted or top-dose-only effect, or effect the other way, or a change in a side signal; inactive = no such curve, though single readings can be large or run the other way; also: potency is read from the fitted curve at half-maximal effect; % of control where 0% means no effect
# Target sequence (Q99816 whole entry, looked up): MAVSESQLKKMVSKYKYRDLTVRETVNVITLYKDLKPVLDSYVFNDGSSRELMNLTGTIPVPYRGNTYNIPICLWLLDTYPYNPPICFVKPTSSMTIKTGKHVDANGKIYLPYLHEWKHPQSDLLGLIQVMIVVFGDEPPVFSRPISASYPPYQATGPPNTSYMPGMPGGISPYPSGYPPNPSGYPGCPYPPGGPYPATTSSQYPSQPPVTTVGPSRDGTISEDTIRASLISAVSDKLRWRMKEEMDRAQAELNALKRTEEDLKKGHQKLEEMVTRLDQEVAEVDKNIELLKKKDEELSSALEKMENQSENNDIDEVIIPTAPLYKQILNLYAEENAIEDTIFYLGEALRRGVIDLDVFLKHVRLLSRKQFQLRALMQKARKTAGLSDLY
#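 Fluorescence polarization binding of Tsg101 binding domain (10 uM final) to FITC-labeled PTAP peptide (50 nM final) in HEPES pH 7.5 buffer with NaCl, Tween 20, EDTA, TCEP. Compounds added before peptide; binding 20 min at RT.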
# * = called active by the depositor; ? = inconclusive; nt = not tested or not shown. This is a sample that favours compounds with a hit; in the whole collection about 1% have one here.
SMILES,KCNH2 WT inh,Glioma ERSR ind,TRPML1 ag,TRPML1 inh,KCNH2 3.1 inh,TSG101-PTAP inh
Cc1cc(Cl)c2oc(C(=O)N3CCN(c4ccncc4)CC3)c(C)c2c1,-138*,-12%,1,14,3,-5%
Cc1ccc(CS(=O)(=O)CCC(=O)NCc2ccccc2Cl)cc1,-1,-6%,1,3,-73*,1%
Nc1nc(CN2CCN(c3ccccn3)CC2)nc(Nc2ccc(Cl)cc2)n1,-104*,-4%,1,-1,-21,2%
CO[C@H]1[C@H](NC(=O)c2ccco2)c2ccccc2C12CCN(Cc1ccc3cccc(F)c3n1)CC2,nt,-4%,nt,nt,nt,nt
Cc1cc(N(C)C)c(C)cc1/C=C/c1ccnc2ccccc12,nt,13%,14,nt,nt,nt
O=C(CN1CCN(S(=O)(=O)N2CCCCCC2)CC1)Nc1ccc(F)cc1,10,-3%,-1,13,-14,-3%
COc1cc(=O)n2c(c1C(=O)N(C)C(C)c1ccco1)CCN(C(=O)c1ccc(C(C)=O)cc1)CC2 (stereo not drawn),nt,0%,nt,nt,nt,nt
Cc1ccccc1-c1ccc(Nc2ccc(N3CCOCC3)cc2)nn1,-33,2%,0,-15,-73*,-5%
Cc1ccc(Cn2cnc3c(cnn3C(C)(C)C)c2=O)cc1F,nt,-2%,1,20,nt,nt
Cc1ccc(-c2nc3ccccn3c2NCc2ccc3c(c2)OCO3)cc1,-14,3%,1,4,-92*,-1%
COC(=O)[C@@H]1CCCN1Cc1ccc2c(c1)CN(Cc1nccs1)CCO2,nt,-6%,nt,nt,nt,nt
CCOC(=O)C1(CCOc2ccccc2)CCN(Cc2ccc(OCC)c(CO)c2)CC1,-87*,-2%,0,-10,-108*,-1%
CN1CCN(c2ccc(NC(=S)NC(=O)c3cccc4c(Br)cccc34)cc2)CC1,-36,-4%,-1,-1,-83*,-2%
COC(=O)CC(NC1CCN(c2nc(C)c3cc4c(cc3n2)CCC4)CC1)C(=O)OC (stereo not drawn),nt,-3%,nt,nt,nt,nt
CCCCn1c(=N)n(CCOc2ccc(C)cc2)c2ccccc21,-128*,-5%,1,8,-111*,-2%
Cc1cccc(-c2cnc(C)nc2C2CCCN(C(=O)c3cccc(Cn4cccn4)c3)C2)c1 (stereo not drawn),nt,0%,nt,nt,nt,nt
CCc1nc(=O)c(-c2ccccc2)c(C)n1-c1ccccc1,-6,-5%,2,-53*,7,-3%
COc1ccccc1-c1ccnc(-n2ncc(C(=O)NC(c3cccnc3)C(F)(F)F)c2C)n1 (stereo not drawn),nt,-2%,nt,nt,nt,nt
O=C(Nc1ccn(Cc2ccccc2)n1)c1ccc2c(c1)OCO2,-6,0%,0,18,-81*,-2%
COC(=O)c1cc(CNC(=O)c2ccccn2)cc(NC(=O)c2ccccc2OC)c1,nt,3%,nt,nt,nt,nt
Cc1ccc(NS(=O)(=O)c2cccc(C(=O)NC3CCN(Cc4ccccc4)CC3)c2)c(C)c1,-2,-7%,1,-4,-102*,-12%
Fc1ccc(C2N(c3ccccc3)C(=S)N3CCCN23)cc1 (stereo not drawn),-110*,1%,3,-10,-100*,-6%
OC(CSc1ccccc1)CN1CCN(c2cccc(Cl)c2)CC1 (stereo not drawn),-37,-2%,0,-10,?,-3%
CCCCOc1ccc(CSC2=NCCN2)cc1[N+](=O)[O-],14,-4%,8,-13,?,-2%
Cc1ccc(-n2cccn2)c(CN2CCC(CO)(CCc3ccccc3)CC2)c1,-35,-3%,0,9,-96*,-1%
O=C(NC(=S)Nc1cccc2cc(O)ccc12)c1ccco1,1,0%,2,-59*,2,-3%
Cc1ccc(CN2CCC(c3cc(-c4cccs4)n[nH]3)CC2)cc1,-71*,-1%,1,1,-113*,-3%
